# Screening data from PubChem.
# A selection: hits, their analogues and other compounds. The true share with any hit is near 1.4%.
# 3CLpro inhibitor: SARS-CoV 3CLpro protease inhibition; recombinant SARS-CoV 3CLpro, quenched FRET peptide cleavage; P0C6X7; inhibition, % at 6 µM; hit rate 0.14% among 290,000; in the data active means inhibition above about 12%
# Sa RN4220 lethal: kills Staphylococcus aureus RN4220. S. aureus RN4220 growth, OD600, 16 h. inhibition, % (no concentration beside the values). hit rate 0.33% among 330,000; in the data active means inhibition above about 85%
# BJeLR lethal: BJeLR cell viability loss; BJeLR (HRASV12) viability, CellTiter-Glo ATP luminescence, 48 h; inhibition, % (concentration not given with the values); hit rate 0.17% among 300,000; AID 1554; in the data active means inhibition above about 50%
# PrPC surface inh: reduces human prion protein on the cell surface | P04156 | cell surface PrPC, TR-FRET read-out | inhibition, % at 13.8 µM | hit rate 0.43% among 370,000; in the data active means inhibition above about 24%
# Sa ugtP lethal: kills S. aureus RN4220 lacking UgtP; S. aureus RN4220 ugtP deletion, OD600 growth, 16 h; growth inhibition, % (test concentration not listed); hit rate 0.54% among 330,000; AID 1259309; in the data active means growth inhibition above about 68%
# DUSP3 inh: DUSP3 (human) phosphatase inhibition. P51452. recombinant VHR phosphatase, pNPP absorbance. inhibition, % at 13.3 µM. hit rate 0.52% among 290,000; in the data active means inhibition above about 50%
# Target sequence (P51452 whole entry, looked up): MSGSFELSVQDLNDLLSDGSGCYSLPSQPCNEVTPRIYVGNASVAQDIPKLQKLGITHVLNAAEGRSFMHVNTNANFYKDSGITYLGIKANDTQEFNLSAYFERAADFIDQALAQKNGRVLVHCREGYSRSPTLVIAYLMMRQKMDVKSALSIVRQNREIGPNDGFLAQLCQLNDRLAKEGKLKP
# Numbers stand for hits; i = inactive; nt = not tested or not shown.
SMILES,3CLpro inhibitor,Sa RN4220 lethal,BJeLR lethal,PrPC surface inh,Sa ugtP lethal,DUSP3 inh
Nc1ccc(Cl)cc1C(=O)c1ccccc1,i,i,i,i,i,i
CCc1c(C)c(C#N)c2nc3ccccc3n2c1-n1nc(C)cc1C,i,i,i,i,i,i
CCc1nnc(NC(=O)c2nn(-c3ccccc3)nc2C)s1,i,i,i,i,i,i
Cc1ccc(O)c(NC(=O)c2cc([N+](=O)[O-])ccc2Cl)c1,i,i,i,i,i,52
CCC(=O)N1N=C2CC(C)(C)OCC2C1c1ccccc1 (centres undefined),i,i,i,i,i,51
CC(C)(C)C1C=C(C(=O)NC2CC2)OC(OCCCCO)C1 (centres undefined),nt,i,nt,nt,i,nt
COC(=O)C1=C(c2ccc(OC)c(OC)c2)CC2CCC1N2C(=O)N1CCC(O)CC1 (centres undefined),nt,i,nt,nt,i,nt
CCOC(=O)C1CCN(c2c(C(=O)c3ccccc3)cnc3ccc(Cl)cc23)CC1,i,i,i,i,99.5,i
CC(=O)Nc1nc(C)c(C(C)=O)s1,i,i,i,i,i,i
Cc1cc(NN=Cc2ccc(O)c(C)c2O)nc(-c2ccccc2O)n1,nt,99.4,nt,nt,98.3,nt
Cc1ccc(/C=N/Nc2nncc(-c3ccccc3)n2)o1,i,nt,i,i,nt,i
CON=C(C(=O)NC1C(=O)N2C(C(=O)O)=C(COC(C)=O)CSC12)c1csc(N)n1 (centres undefined),nt,100,nt,nt,100,nt
COc1cccc(CN(C(=O)/C=C/c2ccc(Cl)cc2)C2CCS(=O)(=O)C2)c1 (centres undefined),i,i,i,i,i,51
CCOC(=O)CC1c2cc(F)ccc2S(=O)(=O)N1C(C)C (centres undefined),nt,i,nt,nt,i,nt
CN1CCN(c2c(F)cc3c(=O)c(C(=O)O)cn(CCF)c3c2F)CC1,i,nt,nt,nt,nt,i
CCN1CC2C3C(=O)N(C)C(=O)C3[C@](CC)(C1=O)N2C(=O)c1ccc(F)cc1 (some centres undefined),nt,i,nt,nt,i,nt
CC1(C)C(C=C(Cl)Cl)C1C(=O)Nc1ccc([N+](=O)[O-])cc1 (centres undefined),i,87.1,nt,i,93.9,i
CCCCc1nnc(NC(=O)CSCc2cc(=O)n3cc(C)sc3n2)s1,i,i,i,i,i,56
CCC1(C)Cc2ccccc2-c2nc(-c3ccccc3)oc(=O)c21 (centres undefined),i,i,i,i,85.3,i
NNC(=O)c1sccc1OCc1ccc(F)cc1,i,i,i,i,i,54.7
O=C(O)/C(=C\c1ccccc1OC(F)F)c1ccc(-c2ccccc2)cc1,i,i,i,i,i,i
O=C(COC(=O)[C@H](Cc1c[nH]c2ccccc12)NC(=O)c1ccc(Cl)cc1)Nc1ccc2c(c1)OCO2,i,i,i,i,i,i
CN1/C(=C\C=N\NC(=O)c2ccc(O)cc2)C(C)(C)c2ccccc21,i,nt,i,i,nt,i
CCOc1ccc(CCNC(=O)COC(=O)c2cc([N+](=O)[O-])ccc2N2CCOCC2)cc1OCC,i,i,i,i,i,i
C=CCNC1=C(Cl)C(=O)c2ccccc2C1=O,i,95.5,i,i,90.5,i
SMILES,3CLpro inhibitor,Sa RN4220 lethal,BJeLR lethal,PrPC surface inh,Sa ugtP lethal,DUSP3 inh
CS(=O)(=O)N1CCN(c2ccc([N+](=O)[O-])c(NCc3ccc(Cl)cc3)c2)CC1,i,i,i,i,i,90
CCCC(=O)OCCNc1cc(Sc2nccn2C)c2nonc2c1[N+](=O)[O-],i,i,93.5,i,i,i
CCOC(=O)c1sc(N(Cc2ccccc2)C(=O)CCl)nc1C,i,i,i,i,i,i
COc1cc(C=CC(=O)OCC(=O)Nc2c(C)n(C)n(-c3ccccc3)c2=O)ccc1OCC#N,nt,i,nt,nt,i,nt
C=C(C)C(=O)N1CC2(CC(c3cccc(NC(=O)CC)c3)=NO2)CC1C(N)=O (centres undefined),nt,i,nt,nt,i,nt
CC(C)(C)c1ccc(CNc2cc(N3CCOCC3)ccc2[N+](=O)[O-])cc1,i,i,i,i,92,i
C=CCn1c(SCc2csc(-c3ccc(C)cc3)n2)nnc1-c1ccccc1OC,i,i,i,i,90,i
Cc1cc(C)c2c(N)c(C(=O)c3ccccc3)oc2n1,i,i,i,i,i,i
COc1cc(C=NNC(=O)c2ccc(COc3ccccc3Cl)o2)cc(Br)c1O,nt,i,nt,nt,i,nt
CCOC(=O)c1cn(C2CC2)c2c(F)c(NCCCN(C)C)c(F)cc2c1=O,nt,i,i,i,i,nt
O=C(O)c1ccc(-[n+]2c(-c3ccccc3)cc(-c3ccccc3)cc2-c2ccccc2)cc1,nt,i,i,i,i,nt
C/C(=N/OC(=O)c1ccccc1Br)c1ccc(C)cc1,i,nt,i,i,nt,52
NC1=NCC(CC2CCCCC2)N1CCc1cc(C(F)(F)F)cc(C(F)(F)F)c1 (centres undefined),nt,101,nt,nt,101,nt
CCc1nc(N2CCN(C(C)=O)CC2)c2c3c(sc2n1)CC(C(C)(C)C)CC3 (centres undefined),i,i,i,i,i,i
CCc1nc(C)cn1S(=O)(=O)c1ccc([N+](=O)[O-])cc1,i,97,i,i,94,i
Cc1nc2c(=O)n(C)c(=O)nc-2n(C)n1,i,i,i,25,i,i
CCOC(=O)C1=CCC(c2cc3ccc(OC)cc3n2C)N(S(=O)(=O)c2ccc(C)cc2)C1C(=O)OCC (centres undefined),nt,i,nt,nt,i,nt
CCN(CC)c1ccc(/C=N/NC(=O)c2cccc(S(=O)(=O)N3CCOCC3)c2)c(O)c1,i,nt,54,i,nt,i
CCCCCCCSc1nsc(N)n1,i,i,i,i,89,57
c1ccc(-c2nc3ccccc3c3nc4ccccc4n23)cc1,i,i,i,i,i,51
Cc1nc(CN2CCC(c3ccccc3)CC2)cc(=O)[nH]1,i,i,i,i,i,53
CCNC(=S)NNC(=O)c1cc(-c2ccc(OCC)cc2)nc2ccccc12,i,i,54,i,i,i
CCOc1ccc(NC(=O)C(NC(=O)c2ccccc2)C(C)CC)cc1 (centres undefined),nt,i,nt,nt,i,nt
CCC1=C(OC(=O)N(CC)CC)N2C(=O)OC(=NCCc3c[nH]c4ccccc34)[C@]2(Cc2ccccc2)C2C1=CCC1C(=O)N(CC)C(=O)C12 (some centres undefined),nt,i,nt,nt,i,nt
Cc1cc(C)c2c(N)c(C(=O)c3ccc(Br)cc3)oc2n1,i,93,i,i,i,i
